The values below come from PubChem BioAssay AID1347423 (Functional Genomics Laboratory (NCATS/FGL), 2020).

Screen size: about 52,000 sequences; about 210 (0.4%) were called active. The entries come from a sample that favours actives as a whole. Values without a mark were called inactive.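 The calls were made as follows: active = gene whose silencing raises cell survival under the drug, median off-target-corrected z-score across its silencing RNAs 2 or more; inactive = the rest.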

A short description of the experiment: Resistance to Poly (ADP-Ribose) Polymerase inhibitor: Gene Identification via Genome-wide siRNA Screen. The settings on record: mouse BRCA2 R2336H ES cells, olaparib, CellTiter-Glo viability; stronger effect = higher value. From the text: The role of Poly (ADP-Ribose) Polymerase (PARP) proteins in DNA repair has been elegantly utilized for the synthetic lethality-based treatment of BRCA-deficient tumors by PARP inhibitors. PARP inhibitors are now being used for treatment of BRCA-deficient breast and ovarian cancers. […] While several mechanisms of drug resistance have been identified, majority of these tumors develop drug resistance due to unknown causes. To identified novel regulators of chemo-resistance in BRCA2-mutated cells, we performed a genome wide siRNA library screen. We have found ES cells expressing a hypomorphic allele of BRCA2 to be hypersensitive to PAPP inhibitors (such as olaparib). We used ES cells expressing a mutant allele of BRCA2 that has a single amino acid substitution at position 2336 (arginine to histidine, R2336H). The screen was conducted using an Ambion (Thermo) Silencer Mouse Genome siRNA collection. The library targets 17,575 mouse genes with 3 siRNAs per gene. TET2 (E130014J05Rik) was identified as a top candidate.
Transfections were performed in 384 well plates (Corning 3707). Plates were coated with 0.1% gelatin in H2O overnight at ambient temperature. Gelatin solution was aspirated (BioTek EL406) and siRNAs were printed using a Bravo VPrep liquid handler integrated within a BioCel automation platform (Agilent). Cell viability was measured using CellTiter Glo (Promega). For transfections, […] of serum free media containing Lipofectamine RNAiMax […] was added to wells containing siRNA (0.8pmol). Lipid and siRNA were allowed to complex for 45 min at ambient temperature before addition of 1000 cells in DMEM, 30% FBS to yield final transfection mixtures containing 20 nM siRNA in DMEM, 15% FBS. PARPi (olaparib, AZD2281) was added 48 h post-transfection (500 nM) and viability (CellTiter Glo, Promega) was assayed 72 h later on a PerkinElmer Envision 2104 Multilabel plate reader. Ambion Silencer Select Negative Control #2 was incorporated on all screening plates (16 wells) and the median negative control value on each plate was used for normalization. An siRNA targeting Trp53 was used as a positive control. This control yielded a median protective effect of ~1.9 fold versus negative control throughout the screen. The median absolute deviation (MAD) based z-score was calculated for each siRNA. Genes were then ranked by taking the median value for all siRNAs tested against a given gene. Scores were also adjusted for seed-based off-target effects to help deprioritize likely false positives.
Background: ATP-based viability assays read luminescence as a measure of living cells.
On to GCAUUGGCUGUACUACUAUTT against Psg18, for which the z-score is -0.196.
Under GGAGAACGAAAGGAUGAAATT against Rpusd4 stands -1.09; under CCGUGGGACCAGAGUUAAATT against Gm253, 1.99; under GCAUGCGCGCUACACUCUATT against Adamts5, 0.75 (active).
Under GCCUGGAUUCAGAAGCUACTT against Ugt1a1 stands 0.72; under CAAACCCAUGUUCUAAAUGTT against Oog3, 0.339; under GGAAUGUCCACAUUUUGUATT against Tigd5, 0.00592.
Under GGAAUGCCGGAUUGCUCACTT against BC008163 stands 1.25; under GCUCCUAGGAACUUGGUUATT against Pacsin2, 2.36 (active); under GGAAGUGUUUGAUGUCUUATT against Stk4, -1.1.
In the case of CGAUGUACUGUCUCUUUUGTT against Ywhaz, the z-score is 1.53.
To GCGACAACGAUUUUGAAAUTT against Rsu1 belongs 0.756.
Under GCCCGGUAAAGGUAUCCAUTT against Trp53bp1 stands 1.78 (active).
With GGUUUGAAAUCAGCAUGAUTT against A530065I17Rik, the z-score is -0.647.
To GGCACUCAGUAACUGCAUGTT against Gababrbp belongs -0.611; to GGGCUGGAAUAAACUUGUCTT against Usp15, 1.51 (active); to GGAAUUCAACUCAGAUAAGTT against C3, -0.52.
To CCGGGUGCUGUUCUAUAAGTT against Pecam1 belongs 0.0651.
To GGACUUUUACCAGUUCUCCTT against Ece2 belongs 0.967; to GGGAAAUGGCUCAUACUGGTT against 2210010C04Rik, -0.608.
As for GCCUUUGUAGGUUCAAGUGTT against 2310001H12Rik, the z-score is 1.78.
Regarding GGAAAUACCCUGAUAGCCATT against 9430077C05Rik, the z-score is -1.23.
For the sequence GCUCAGACAUGUUCUUACCTT against BC037527, the z-score is 0.547.
CCAUCUUGGGUUCUGGUCATT against BC057627: the z-score was -0.312 (active).
Under “GCUCAUUCUUACCAAUCUCTT against 2210413P10Rik” stands -0.897.
Under GGAAAUUCAGCAUGGAGCCTT against Vgll4 stands -0.472; under CCUACUACCUCUGUCAACATT against Nme4, 1.46.
For GGAUUUCCUGGAAAAUUCCTT against Siat8a, the z-score was 0.62.
Under “CCUUGAAAUACUGAGUGACTT against AU067695” stands 1.17.
Turning to GGAGCCAAGUGUGAUUACATT against Pias3, the z-score was -1.38 (active).
To “GCAGAAUGGUAAAUCCGAUTT against Mc5r” belongs 1.96; to GGAUUACGGUCACUGCCAUTT against Gabrr2, 1.39.
Under CGGCAGGAUGAAUGAGAUCTT against Bccip stands 0.692; under GGUUAAAGAAGCCAUGAAATT against Olfr480, 1.26.
Under “GCUCUACUGCUUCCUUGUUTT against Olfr973” stands -2.32; under GGCCUAUCUUCCCAGGAAATT against Mapk1, 1.76 (active); under GGAUCUAUAAGGACUACAUTT against Bmp7, -0.68.
Consider “GCCGUUUUAUUCACGUGAATT against 1810033M07Rik”, for which the z-score is -0.105.
Under GGACUCUUUUCUACGUGGATT against Klhl1 stands 3.47 (active).
Turning to GCCCAUGAAUUUUUACUUATT against C330019G07Rik, the z-score was 0.714.
In the case of “GUCUCUCUUUUAACAUGCUTT against Ceacam13”, the z-score is 2.49.
On to GGAGAUGAAGAGGUUGGUUTT against Olig3, for which the z-score is -0.366.
“GGUUUCUCUCUACGCUAUGTT against Nrp2”: the z-score was 1.81.
Under GCUGAGAGAAAGGUUCACATT against Tube1 stands -1.3.
To GCUCGUCUAUGCUAUUUCUTT against Fath belongs 0.81 (active); to GACUAGAACAACAGAAAGUTT against Vax2, 1.24; to GGAAUUUGACAAACUCAGCTT against Rcn3, 0.337.
Take “CCAAAUACGACUUACGAAATT against Ncam2”: the z-score is 0.897.
To GGGAGUUUAUUCAAAAGUGTT against Nrbp belongs 0.522; to CCCUGUCUCCCGCAUAGAATT against Itgb6, 1.67 (active).
Under “GCUACGGAACAAUCACAGCTT against Jarid1d” stands 0.15.
To GCACAAGAGGUAUCCUUGCTT against A630038D02 belongs -0.381; to GGCCAAAUCAUGGAUGCAGTT against Comt, -1.72; to GGACACAAAUGACAUCAACTT against Ptpns1, -0.156.
Take GGUGGUGUUUCAUAAGAUGTT against Rragc: the z-score is 0.792.
Under GGCCUUCAAUCACCUAGAGTT against Pde6g stands 2.23 (active); under GGACGUGUGGCUGUUGACATT against Sdc1, -2.23; under CGUAGCAAUCUUGGUUGCUTT against Hoxa3, 0.734.
Take CCUAAAACUCACCAUAGAGTT against Nfatc3: the z-score is -0.0858.
To GGGACACACGGUAUACAUCTT against Pfkl belongs 0.358; to “GGGUUCCUCCUUUCACAGATT against Ppia”, -0.754.
To CCAGUCCUACUUAGCAAAGTT against BC046404 belongs 1.34; to CCAAGUUUUUAUGCAGAUATT against Pip5k1a, -1.31.
For CCUUGUACCCAGUAAAGUCTT against 2310007B03Rik, the z-score is -2.34.
Consider GGCCGAGUACAAACGUGGATT against AU019532, for which the z-score is 0.561.
Under CGUAAAACUCUUAGGCAUGTT against Npm1 stands 2.54 (active).
Under GCUACUAUUGUGUUCUGAATT against Drd1a stands -0.386; under GCUUAUGAUGAACAAGCCCTT against Aplra1, 0.51.
Under GGUAUGAGUGAAGAAAAGATT against Ifi205 stands -0.37; under “GGACUUUUGGAUAACUUAGTT against 1200008A14Rik”, -0.788.
As to CGAUGACAUCAGGAUUGUUTT against Gpr128, the z-score is 1.23 (active).
To “GGUGGAGUUUGUGCAGAAGTT against 2310026J01Rik” belongs 0.572; to GGAGAACUGUCAGAACGAGTT against Gpx2, -2.7.
To GCCGAAUCCGAACAAAACCTT against Tat belongs 1.35 (active); to CCGGUUGCUAGGCUAAACATT against Wdr68, -3.25.
In the case of “GGUACCGGAAAGGAAGUGUTT against Grm1”, the z-score is -0.666.
Under GGAACAUGAAGCCUUUUACTT against Asb16 stands 3.12 (active).
To “GGUCAUCUAUCGUGUGCUGTT against Lamb2” belongs 1.09; to “GGGAUUUUCUGUGUAUCUUTT against D5Ertd33e”, -0.0623; to GGUUGCACUUUUUCAUAGUTT against Bcl2l2, 2.83 (active).
Under GCAAAACCUACUGCGUGGATT against 2410195B05Rik stands 0.682; under GGCACCUAACGACUUCAACTT against Pygm, 0.366.
Regarding “GGAAAUAAGACUCAGGUCATT against Gtf2a1”, the z-score was -1.44.
To GGCAUAAAGUUGUUUACAGTT against 3110006P09Rik belongs 3.24 (active); to GGCCCUUCCCAAAGUAUUATT against Mup3, 0.32.
To CGAACCUACAGAGCUCAUGTT against Rpl17 belongs -2.32.
Under GCUACUCAUGCUAGAUGACTT against Gba stands 1.64; under GGCUUGGAAGGAUUAGAAGTT against 4930418G15Rik, -0.344; under CCAUGAUCAAGAUUGUGCUTT against Slc29a1, -0.707.
As to “GGCAAAUGGUCUUUAUGCATT against Zfp606”, the z-score was -0.699.
Consider GGAGCAGUAUAUCCUACAUTT against Olfr510, for which the z-score was 0.104 (active).
In the case of “GCACCCGGCACUAGAAAAATT against Shoc2”, the z-score was 0.638.
To “GGUAUACACAUGAAAACCATT against 3110023B02Rik” belongs 2.35.
Under GCUGAAAAUACAAUCUCUGTT against Capn3 stands 2.18.
To CGUGCAUGCAAAUUAUGUATT against 4933417O08Rik belongs -0.372.
On to GGAGACAGUAAUAGCUCAUTT against Trp53bp1, for which the z-score is 2.14 (active).
Under GGACUGCUAUGGGUCUUCATT against Clk3 stands -1.64.
To GGUCCCAUUCAGUGUGUGUTT against Cdk10 belongs -0.19; to GGACAUCCAUUCAAGGCCUTT against Rtn3, 1.05; to GGACAAGCUCCAAAACAACTT against Sfrs4, -1.45.
To GCAGCACCUUUGUGGUUCCTT against Ins2 belongs -0.904; to GGUCUUUUGGAAUCUCUGGTT against Crip3, 1.26 (active).
Regarding GGAGGAAGAAACAGAACCATT against A930021G21Rik, the z-score was -2.36.
To GGCCAAUGAUGAUAACAAATT against Catnd2 belongs 0.564.
Turning to “GCUUUUGAUCCACAGAUUUTT against Prss33”, the z-score was 2.34 (active).
